# Results from publication PMC8384837, “Expanding the binding specificity for RNA recognition by a PUF domain”.
# Numbering of substitutions follows the chain as printed.
# Columns and labels:
# Assay in all cases: yeast three-hybrid, YBZ-1, SC-Leu-His + 0.5 mM 3-AT, 4 days
# Settings in all cases: tags: N-Gal4 AD-HA kept; label: inside an RPR1-promoter hybrid RNA with tandem MS2 sites; ssRNA
# PUM1 PUF domain R6-TWS = target: T1, PUM1 PUF domain R6-TWS (Homo sapiens, UniProt Q14671 828-1176, N1043T;Y1044W;Q1047S)
# T1 sequence: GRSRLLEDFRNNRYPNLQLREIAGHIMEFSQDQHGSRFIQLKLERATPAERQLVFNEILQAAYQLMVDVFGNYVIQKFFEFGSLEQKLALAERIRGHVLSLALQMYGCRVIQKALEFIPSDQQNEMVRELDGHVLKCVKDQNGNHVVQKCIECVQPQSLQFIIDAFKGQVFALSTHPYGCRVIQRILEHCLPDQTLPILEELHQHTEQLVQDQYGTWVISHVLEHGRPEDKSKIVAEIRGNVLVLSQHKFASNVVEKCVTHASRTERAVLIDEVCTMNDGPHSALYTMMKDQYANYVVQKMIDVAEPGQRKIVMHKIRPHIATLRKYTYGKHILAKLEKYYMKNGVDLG
# Summary of the method: (§1)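 A centromeric plasmid in strain YBZ-1 co-expressed Pumilio-1 PUF domain libraries, randomized at the three base-contacting residues of each repeat, with matching RNA elements; the strain carries a LexA–MS2 coat fusion and a HIS3 reporter. After four days on SC-Leu (input) or SC-Leu-His + 0.5 mM 3-AT (selection), the repeat regions were PCR-amplified and Illumina-sequenced. The interaction score is the log change in variant frequency from input to selection, using log2 and a pseudocount of 1 where absent.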
# PUM1 PUF domain R5-GQA = PUM1 PUF domain R5-GQA (Homo sapiens, UniProt Q14671 828-1176, C1007G;R1008Q;Q1011A)
# Summary of the method: as §1
# PUM1 PUF domain R5-TND = PUM1 PUF domain R5-TND (Homo sapiens, UniProt Q14671 828-1176, C1007T;R1008N;Q1011D)
# Summary of the method: as §1
# PUM1 PUF domain R5-AQR = PUM1 PUF domain R5-AQR (Homo sapiens, UniProt Q14671 828-1176, C1007A;R1008Q;Q1011R)
# Summary of the method: as §1
# PUM1 PUF domain R5-PHD = PUM1 PUF domain R5-PHD (Homo sapiens, UniProt Q14671 828-1176, C1007P;R1008H;Q1011D)
# Summary of the method: as §1
# PUM1 PUF domain R5-SMS = PUM1 PUF domain R5-SMS (Homo sapiens, UniProt Q14671 828-1176, C1007S;R1008M;Q1011S)
# Summary of the method: as §1
# PUM1 PUF domain R8-RYK = PUM1 PUF domain R8-RYK (Homo sapiens, UniProt Q14671 828-1176, N1122R;Q1126K)
# Summary of the method: as §1
# PUM1 PUF domain R8-RRA = PUM1 PUF domain R8-RRA (Homo sapiens, UniProt Q14671 828-1176, N1122R;Y1123R;Q1126A)
# Summary of the method: as §1
# PUM1 PUF domain R8-FYH = PUM1 PUF domain R8-FYH (Homo sapiens, UniProt Q14671 828-1176, N1122F;Q1126H)
# Summary of the method: as §1
# PUM1 PUF domain R8-RHV = PUM1 PUF domain R8-RHV (Homo sapiens, UniProt Q14671 828-1176, N1122R;Y1123H;Q1126V)
# Summary of the method: as §1
# PUM1 PUF domain R7-QNR = PUM1 PUF domain R7-QNR (Homo sapiens, UniProt Q14671 828-1176, S1079Q;E1083R)
# Summary of the method: as §1
# PUM1 PUF domain R7-RVR = PUM1 PUF domain R7-RVR (Homo sapiens, UniProt Q14671 828-1176, S1079R;N1080V;E1083R)
# Summary of the method: as §1
# PUM1 PUF domain R7-QPK = PUM1 PUF domain R7-QPK (Homo sapiens, UniProt Q14671 828-1176, S1079Q;N1080P;E1083K)
# Summary of the method: as §1
# PUM1 PUF domain R5-KQR = PUM1 PUF domain R5-KQR (Homo sapiens, UniProt Q14671 828-1176, C1007K;R1008Q;Q1011R)
# Summary of the method: as §1
# PUM1 PUF domain R5-HAD = PUM1 PUF domain R5-HAD (Homo sapiens, UniProt Q14671 828-1176, C1007H;R1008A;Q1011D)
# Summary of the method: as §1
# PUM1 PUF domain R4-QGA = PUM1 PUF domain R4-QGA (Homo sapiens, UniProt Q14671 828-1176, N971Q;H972G;Q975A)
# Summary of the method: as §1
# PUM1 PUF domain R7-ASR = PUM1 PUF domain R7-ASR (Homo sapiens, UniProt Q14671 828-1176, S1079A;N1080S;E1083R)
# Summary of the method: as §1
# PUM1 PUF domain R3-MCG = PUM1 PUF domain R3-MCG (Homo sapiens, UniProt Q14671 828-1176, C935M;R936C;Q939G)
# Summary of the method: as §1
# PUM1 PUF domain R1-RKQ = PUM1 PUF domain R1-RKQ (Homo sapiens, UniProt Q14671 828-1176, S863R;R864K)
# Summary of the method: as §1
# PUM1 PUF domain R6-RPG = target: T2, PUM1 PUF domain R6-RPG (Homo sapiens, UniProt Q14671 828-1176, N1043R;Y1044P;Q1047G)
# T2 sequence: T1 sequence with T216R, W217P, S220G
# Summary of the method: as §1
sequence,measurement,setting,value
GGCUAGAACUAGUGGAUCCCCCGGCGCCCGGCGGCUCGAGCCCGGGUAAGUGAAAAUAGUCUGCAUGCCGCCGGGCGCCAUGCCUGCAGGUCGACUCUAGAAAACAUG,binding signal,PUM1 PUF domain R6-TWS,5.32 log2 enrichment (interaction score)
GGCUAGAACUAGUGGAUCCCCCGGCGCCCGGCGGCUCGAGCCCGGGUAAGUGUUAAUAGUCUGCAUGCCGCCGGGCGCCAUGCCUGCAGGUCGACUCUAGAAAACAUG,binding signal,PUM1 PUF domain R5-GQA,2.64 log2 enrichment (interaction score)
same,binding signal,PUM1 PUF domain R5-TND,2.81 log2 enrichment (interaction score)
same,binding signal,PUM1 PUF domain R5-AQR,3.22 log2 enrichment (interaction score)
same,binding signal,PUM1 PUF domain R5-PHD,3.76 log2 enrichment (interaction score)
same,binding signal,PUM1 PUF domain R5-SMS,0.83 log2 enrichment (interaction score)
GGCUAGAACUAGUGGAUCCCCCGGCGCCCGGCGGCUCGAGCCCGGGUAAGCGUAAAUAGUCUGCAUGCCGCCGGGCGCCAUGCCUGCAGGUCGACUCUAGAAAACAUG,binding signal,PUM1 PUF domain R8-RYK,7.26 log2 enrichment (interaction score)
same,binding signal,PUM1 PUF domain R8-RRA,3.15 log2 enrichment (interaction score)
same,binding signal,PUM1 PUF domain R8-FYH,2.85 log2 enrichment (interaction score)
same,binding signal,PUM1 PUF domain R8-RHV,5.23 log2 enrichment (interaction score)
GGCUAGAACUAGUGGAUCCCCCGGCGCCCGGCGGCUCGAGCCCGGGUAAGUCUAAAUAGUCUGCAUGCCGCCGGGCGCCAUGCCUGCAGGUCGACUCUAGAAAACAUG,binding signal,PUM1 PUF domain R7-QNR,3.58 log2 enrichment (interaction score)
same,binding signal,PUM1 PUF domain R7-RVR,0.98 log2 enrichment (interaction score)
same,binding signal,PUM1 PUF domain R7-QPK,4.87 log2 enrichment (interaction score)
GGCUAGAACUAGUGGAUCCCCCGGCGCCCGGCGGCUCGAGCCCGGGUAAGUGUGAAUAGUCUGCAUGCCGCCGGGCGCCAUGCCUGCAGGUCGACUCUAGAAAACAUG,binding signal,PUM1 PUF domain R5-SMS,2.69 log2 enrichment (interaction score)
GGCUAGAACUAGUGGAUCCCCCGGCGCCCGGCGGCUCGAGCCCGGGUAAGUGUCAAUAGUCUGCAUGCCGCCGGGCGCCAUGCCUGCAGGUCGACUCUAGAAAACAUG,binding signal,PUM1 PUF domain R5-AQR,5.35 log2 enrichment (interaction score)
same,binding signal,PUM1 PUF domain R5-KQR,2.87 log2 enrichment (interaction score)
same,binding signal,PUM1 PUF domain R5-HAD,6.65 log2 enrichment (interaction score)
GGCUAGAACUAGUGGAUCCCCCGGCGCCCGGCGGCUCGAGCCCGGGUAAGUGUAUAUAGUCUGCAUGCCGCCGGGCGCCAUGCCUGCAGGUCGACUCUAGAAAACAUG,binding signal,PUM1 PUF domain R4-QGA,2.73 log2 enrichment (interaction score)
GGCUAGAACUAGUGGAUCCCCCGGCGCCCGGCGGCUCGAGCCCGGGUAAGUGUACAUAGUCUGCAUGCCGCCGGGCGCCAUGCCUGCAGGUCGACUCUAGAAAACAUG,binding signal,PUM1 PUF domain R4-QGA,2.09 log2 enrichment (interaction score)
GGCUAGAACUAGUGGAUCCCCCGGCGCCCGGCGGCUCGAGCCCGGGUAAGUUUAAAUAGUCUGCAUGCCGCCGGGCGCCAUGCCUGCAGGUCGACUCUAGAAAACAUG,binding signal,PUM1 PUF domain R7-RVR,4.32 log2 enrichment (interaction score)
same,binding signal,PUM1 PUF domain R7-ASR,2.25 log2 enrichment (interaction score)
GGCUAGAACUAGUGGAUCCCCCGGCGCCCGGCGGCUCGAGCCCGGGUAAGUGUAAGUAGUCUGCAUGCCGCCGGGCGCCAUGCCUGCAGGUCGACUCUAGAAAACAUG,binding signal,PUM1 PUF domain R3-MCG,2.55 log2 enrichment (interaction score)
GGCUAGAACUAGUGGAUCCCCCGGCGCCCGGCGGCUCGAGCCCGGGUAAGUGUAAAUGGUCUGCAUGCCGCCGGGCGCCAUGCCUGCAGGUCGACUCUAGAAAACAUG,binding signal,PUM1 PUF domain R1-RKQ,2.35 log2 enrichment (interaction score)
GGCUAGAACUAGUGGAUCCCCCGGCGCCCGGCGGCUCGAGCCCGGGUAAGUGUAAAUAGUCUGCAUGCCGCCGGGCGCCAUGCCUGCAGGUCGACUCUAGAAAACAUG,binding signal,PUM1 PUF domain R6-TWS,2.56 log2 enrichment (interaction score)
same,binding signal,PUM1 PUF domain R8-RRA,1.42 log2 enrichment (interaction score)
same,binding signal,PUM1 PUF domain R5-KQR,0.64 log2 enrichment (interaction score)
same,binding signal,PUM1 PUF domain R6-RPG,3.6 log2 enrichment (interaction score)
same,binding signal,PUM1 PUF domain R8-RHV,3.99 log2 enrichment (interaction score)
